These results are taken from PubChem BioAssay AID1455 (National Center for Advancing Translational Sciences (NCATS), 2008).

The structures appear in SMILES notation. Inconclusive results are not listed. Calls of active or inactive are those of the source. The call rests on the fitted dose curve; in most records, active means well fitted inhibition curve with a large enough effect; inconclusive means small, poorly fitted or top-dose-only effect; inactive means no such curve, though single readings can be large or run the other way.

Ubiquitin carboxyl-terminal hydrolase 2 (Homo sapiens), sequence (O75604 whole entry, looked up): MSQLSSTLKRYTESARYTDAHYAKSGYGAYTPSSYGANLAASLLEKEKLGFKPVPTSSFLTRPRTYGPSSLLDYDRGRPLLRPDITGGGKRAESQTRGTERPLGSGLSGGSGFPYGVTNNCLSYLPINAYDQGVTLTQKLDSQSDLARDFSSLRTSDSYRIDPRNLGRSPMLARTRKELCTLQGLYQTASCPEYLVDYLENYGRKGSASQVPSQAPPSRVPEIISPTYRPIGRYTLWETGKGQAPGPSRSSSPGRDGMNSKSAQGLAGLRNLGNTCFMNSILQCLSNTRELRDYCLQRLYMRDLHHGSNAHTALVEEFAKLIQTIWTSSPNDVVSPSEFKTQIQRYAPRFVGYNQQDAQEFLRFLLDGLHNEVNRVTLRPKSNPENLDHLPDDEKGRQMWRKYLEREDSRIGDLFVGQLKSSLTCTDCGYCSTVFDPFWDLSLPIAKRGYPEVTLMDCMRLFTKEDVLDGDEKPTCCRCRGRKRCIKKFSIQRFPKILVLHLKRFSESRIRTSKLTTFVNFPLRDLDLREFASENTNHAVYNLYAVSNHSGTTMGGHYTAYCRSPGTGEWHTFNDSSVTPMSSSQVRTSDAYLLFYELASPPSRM

The target in this assay is Ubiquitin carboxyl-terminal hydrolase 2 (Homo sapiens) (UniProt O75604). The experiment in a line: Confirmation Concentration-response Assay for Inhibitors of Ubiquitin-specific Protease USP2a. Particulars: USP2 core, Ub-PLA2 coupled fluorescence, NBD C6-HPC; series mostly up to 38.3 µM; activity, negative = inhibition: at the top concentration. An excerpt:
NIH Molecular Libraries Screening Centers Network [MLSCN] NIH Chemical Genomics Center [NCGC] MLSCN Grant: XO1-MH079852-01 PI Name: Nicholson, Ben. Progenra Inc, Malvern, PA NCGC Assay Overview: Homeostasis of cellular proteins is maintained through a combination of synthesis and degradation. The pathway that accounts for the majority of protein degradation is the ubiquitin-proteasomal pathway. Ubiquitin (Ub) is highly conserved in all cells and the generation of a multi-Ub chain typically targets proteins for degradation by the proteasome. However, ubiquitination is highly reversible and dynamic. Deubiquitination, the reverse process, is catalyzed through the action of enzymes referred to as isopeptidases or deubiquitinating enzymes (DUBs). This group of enzymes is collectively responsible for maintaining adequate pools of free ubiquitin and regulating the ubiquitination status of cellular proteins. The class of DUBs referred to as the ubiquitin-specific proteases (USP) family functions endoproteolytically to cleave Ub chains from a wide range of protein substrates. USP2a deubiquitinates fatty acid synthase (FASN) which has recently been identified as an emerging oncology target. To identify inhibitors of USP2a a cell-free assay was employed. […] The reporter enzyme chosen is phospholipase A2 (PLA2), which has an absolute requirement for a free amino terminus. Thus, fusion of a UBL to the N-terminus of PLA2 inactivates PLA2. When the UBL-PLA2 reporter enzyme is cleaved by USP2, the activated reporter can subsequently act on its substrate, which is the commercially available NBD C6-HPC (Invitrogen). Thus, this coupled assay gives a fluorescent read-out, which is generated through the cleavage of the PLA2 reporter enzyme. The assay, developed by Progenra, Inc. uses Ub-PLA2 and USP2a at near equal and low (nM) amounts and has been licensed for sale by LifeSensors, Inc. as the Ub-IsoPro1 kit.
NCGC Assay Protocol Summary: The assay buffer, prepared fresh at the day of the assay, contains 20mM Tris-HCl pH 8.0, 2mM CaCl2, 2mM beta-Mercaptoethanol, 0.1% DMSO. 3ul of 40nM (20nM final) USP2 core, which is stored on ice, is dispensed into a medium-binding black solid Kalypsys 1,536 well plate using the Kalypsys dispenser. The assay plate is then pinned with 23nL compound with the Kalypsys pintool in columns 5-48. The controls are pinned as follows: column 1&2 two-fold dilutions of 2M NEM in duplicate; column 3 DMSO; column 4 2M NEM (final concentration […]). The assay plate is incubated at RT for 30min. Subsequently, 3uL of 40nM (20nM final) Ub-PLA2 and 40uM (20uM final) NBD C6-HPC (stored on ice and protected from light) were dispensed into the plate using the Kalypsys dispenser. Plates were read immediately (0 Hour) on an Envision (Perkin Elmer) plate reader using the following wavelengths Ex 460nm /Em 535nm. Then, the assay plates were incubated for 2.5 hours and read again on the Envision using the same settings Data were normalized to the to AC100 inhibition (NEM). Concentration-response curves were fitted to the normalized data and the concentration-response curves were then classified based on curve quality (r2), response magnitude and degree of measured activity. The time zero reading was used to flag fluorescence artifacts. Keywords: ubiquitination, deubiquitination, proteases, profluorescent, MLSMR, MLSCN, NIH Roadmap, qHTS, NCGC
In the case of `Cc1ccc(-n2nc3c(=O)n(CCCC(=O)NCCc4ccccc4Cl)nc(C)c3c2C)cc1`, the Potency was 11.2 µM (active).

Consider `COC(=O)c1c(NC(=O)CS(=O)(=O)c2ccc(C)cc2)sc2c1CCCCC2`, for which the “activity, negative = inhibition” value is -4.33% (inactive).

Turning to `Cc1ccc([C@H]2Nc3ccc(S(=O)(=O)Nc4cccc(Cl)c4C)cc3[C@H]3C=CC[C@H]32)cc1`, the Potency was 7.94 µM (active).

`Oc1c(C(Nc2ccccn2)c2ccccc2F)ccc2cccnc12` (centres undefined): the “activity, negative = inhibition” value is 48.7% (inactive).

For the molecule `CCOC(=O)C1CCCN(c2c(C(=O)c3ccc(C)cc3)cnc3ccc(OCC)cc23)C1` (centres undefined), the Potency is 3.16 µM (active).

As for `CCc1ccc(C(=O)c2c(N)c(-c3nc(-c4ccc5c(c4)OCO5)cs3)c3ccccn23)cc1`, the “activity, negative = inhibition” value is -99.9% (inactive).

As for `CCC(C)NC(=O)CSc1nc2cc3c(cc2c(=O)n1Cc1ccc(C(=O)NCCc2ccc(OC)c(OC)c2)cc1)OCO3` (centres undefined), the “activity, negative = inhibition” value was 24.3% (inactive).

With `CCS(=O)(=O)c1nc(S(=O)(=O)c2ccc(C)cc2)c(NCC(C)C)s1`, the Potency is 2.82 µM (active).

Regarding `COc1ccc(Cl)cc1NC(=O)CSc1nc(=O)[nH]c2c1CCC2`, the “activity, negative = inhibition” value is -51.2% (inactive).

`O=C(CCS(=O)(=O)c1ccccc1)N(Cc1cccnc1)c1nc2c(Cl)cccc2s1`: the “activity, negative = inhibition” value was -20.5% (inactive).

Turning to `CCCCCC(=O)N1c2ccccc2C(C)(c2ccccc2)CC1(C)C` (centres undefined), the Potency was 12.6 µM (active).

Regarding `Cc1cc(C)c2nc(N(Cc3cccnc3)C(=O)CCS(=O)(=O)c3ccccc3)sc2c1`, the “activity, negative = inhibition” value is 3.88% (inactive).

In the case of `Cc1ccc(S(=O)(=O)Cc2nc(-c3ccc(C(=O)NCc4ccccc4F)cc3)oc2C)cc1`, the Potency was 14.1 µM (active).

For the molecule `COc1ccc(C(=O)/C=C/c2cn(CC(O)CN(CC(C)C)CC(C)C)c3ccccc23)cc1OC` (centres undefined), the Potency is 12.6 µM (active).
